# Data reported in PubChem BioAssay (EPA / NIEHS).
# Records with an inconclusive call do not appear. Activity calls are given as the source filed them. Rule for the calls, unless noted: active = hit-call score of the fitted dose curve at least 0.9, where 1 is the maximum; inconclusive = response in the unintended direction; inactive = score below 0.9.
# How the values were obtained:
# [1] = target: human CYP4F12, CYP4F12 (gene 66002) (UniProt Q9HCS2); experiment: NVS_ADME_hCYP4F12: NovaScreen (NVS) CYP450-related Enzyme Activity (ADME) Assay for human CYP4F12 (AID 2283111)
# Method in brief: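 Cell-free fluorescence assay of recombinant human CYP4F12 activity on a specific substrate, read 0.5 h after dosing. Primary screen in duplicate at 10 uM, then concentration series for actives; loss of signal fitted against acetonitrile negative control.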
# [2] = target: human AMP-activated Protein Kinase, alpha 1 (AMPKa1), PRKAA1 (gene 5562) (UniProt Q13131); experiment: NVS_ENZ_hAMPKa1: NovaScreen (NVS) Enzymatic Assay for human AMP-activated Protein Kinase, alpha 1 (AMPKa1) (AID 2283130)
# Method in brief: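 Recombinant human AMPKα1 activity was measured cell-free by fluorescent substrate conversion with electrophoretic mobility-shift separation, 1 h after dosing. Duplicate single-point screening was at 25 uM; actives (≥30% inhibition) were retested in concentration-response up to 50 uM.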
# [3] = target: human Fibroblast Growth Factor Receptor 1 (FGFR1), FGFR1 (gene 2260) (UniProt P11362); experiment: NVS_ENZ_hFGFR1: NovaScreen (NVS) Enzymatic Assay for human Fibroblast Growth Factor Receptor 1 (FGFR1) (AID 2283159)
# Method in brief: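 Cell-free recombinant kinase with fluorescent substrate, product separated by electrophoretic mobility shift; read 1 hour after dosing, loss of signal relative to DMSO. Initial screen in duplicate at 25 uM, actives followed in concentration series.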
# [4] = target: human Mitogen-Activated Protein Kinase 1 (MAPK 1), MAPK1 (gene 5594) (UniProt P28482); experiment: NVS_ENZ_hMAPK1: NovaScreen (NVS) Enzymatic Assay for human Mitogen-Activated Protein Kinase 1 (MAPK 1) (AID 2283175)
# Method in brief: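 Cell-free recombinant human MAPK1 enzymatic assay, fluorescence/electrophoretic mobility shift read at 1 h; loss of signal vs DMSO. Primary screen in duplicate at 25 uM; actives (e.g. ≥30% inhibition) run as concentration-response up to 50 uM.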
# [5] = target: human MET Proto-Oncogene, Receptor Tyrosine Kinase (MET), MET (gene 4233) (UniProt P08581); experiment: NVS_ENZ_hMet: NovaScreen (NVS) Enzymatic Assay for human MET Proto-Oncogene, Receptor Tyrosine Kinase (MET) (AID 2283180)
# Method in brief: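 Cell-free MET kinase assay using recombinant protein and fluorescent substrate, with mobility-shift separation; read 1 h after dosing. Primary duplicate at 25 uM; actives in singleton concentration-response to 50 uM maximum. Signal loss versus DMSO.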
# [6] = target: human Protein Tyrosine Phosphatase Non-receptor Type 2 (PTPN2), PTPN2 (gene 5771) (UniProt P17706); experiment: NVS_ENZ_hPTPN2: NovaScreen (NVS) Enzymatic Assay for human Protein Tyrosine Phosphatase Non-receptor Type 2 (PTPN2) (AID 2283207)
# Method in brief: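 Cell-free recombinant enzyme with fluorescent substrate, product separated by electrophoretic mobility shift; read 1 h after dosing. Primary screen single concentration (25 uM) in duplicate; actives followed in concentration series; loss of signal versus DMSO.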
# [7] = target: human Raf-1 Proto-Oncogene, serine/threonine Kinase (RAF1), RAF1 (gene 5894) (UniProt P04049); experiment: NVS_ENZ_hRAF1: NovaScreen (NVS) Enzymatic Assay for human Raf-1 Proto-Oncogene, serine/threonine Kinase (RAF1) (AID 2283216)
# Method in brief: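 Cell-free recombinant kinase with specific fluorescent substrate, product separated by electrophoretic mobility shift; read 1 h after dosing. Primary screen at 25 uM in duplicate; hits then run in concentration-response up to 50 uM, fitted as loss of signal versus DMSO.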
# [8] = ATG_M_32_XSP2: Attagene TRANS-FACTORIAL Multi-Species (XSP2) HepG2 Assay for M19 Transcription Factor (Internal Marker) (AID 2283826)
# Method in brief: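 Total RNA is taken from compound-treated HepG2 cells after 24 h and reverse-transcribed; reporter cDNA is PCR-amplified, end-labelled with 6-FAM, digested with HpaI for 2h at 37 C and sized by capillary electrophoresis. Activity is fitted in the positive direction against DMSO.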
# [9] = CCTE_Harrill_HTTr_Apoptosis_PRF_DMEM_12hr: (Pilot) CCTE's 12-hour Apoptosis Assessment for the High-Throughput Transcriptomics (HTTr) Platform, in MCF-7 cells cultured in phenol red-free DMEM + 10% charcoal-stripped fetal bovine serum, Harrill Lab (AID 2283985; active = hit-call score of the fitted dose curve at least 0.9, where 1 is the maximum; inactive = score below 0.9)
# Method in brief: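 MCF-7 cells in phenol red-free DMEM with 10% charcoal-stripped FBS, eight-point dilution series, 12 h exposure. Caspase-3/7 activation imaged by high content imaging with CellEvent Green reagent; bidirectional fit vs DMSO.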
# [10] = target: rat CYP1A2, Cyp1a2 (gene 24297) (UniProt P04799); experiment: NVS_ADME_rCYP1A2: NovaScreen (NVS) CYP450-related Enzyme Activity (ADME) Assay for rat CYP1A2 (AID 2283115)
# Method in brief: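 Cell-free recombinant rat enzyme with fluorogenic substrate, read by fluorescence intensity 1 hour after dosing. Loss of signal versus acetonitrile negative control; primary screen at 10 uM in duplicate, actives followed in concentration series.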
# [11] = tested on: rat Monoamine Oxidase, MAO-A, Central (MAOAC), gene 29253; experiment: NVS_ENZ_rMAOAC: NovaScreen (NVS) Enzymatic Assay for rat Monoamine Oxidase, MAO-A, Central (MAOAC) (AID 2283243);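 note: potency refers to inhibition seen as signal drop below DMSO baseline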
# Method in brief: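 Rat brain tissue extract used as enzyme source in a cell-free radiometric assay, read by scintillation counting 1.5 hours after dosing. Loss of signal relative to DMSO baseline scored; primary screen at 25 uM in duplicate, actives followed up in concentration series.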
# [12] = target: Cytochrome P450 2C18 (Homo sapiens) (UniProt P33260); experiment: NVS_ADME_hCYP2C18: NovaScreen (NVS) CYP450-related Enzyme Activity (ADME) Assay for human CYP2C18 (AID 2283103; active = hit-call score of the fitted dose curve at least 0.9, where 1 is the maximum; inactive = score below 0.9)
# Method in brief: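 Cell-free recombinant human CYP2C18 with fluorogenic substrate; fluorescence intensity read 0.5 h after dosing. Single-point screen at 10 uM in duplicate, then concentration-response up to 20 uM; loss of signal fitted against acetonitrile baseline.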
# [13] = target: Norway rat Vesicular Monoamine Transporter (VMAT2), neurotransmitter transporter, Slc18a2 (gene 25549) (UniProt Q01827); experiment: NVS_TR_rVMAT2: NovaScreen (NVS) Transporter Assay for Norway rat Vesicular Monoamine Transporter (VMAT2), neurotransmitter transporter (AID 2283376);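 note: actives lower the bound radioligand signal below the DMSO level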
# Method in brief: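 Tissue: rat forebrain extract. Format: competitive radioligand binding, cell-free. Timepoint: 1 h. Readout: filter radiodetection/scintillation. Screen: 25 uM in duplicate, then concentration series for actives. Baseline: DMSO.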
# [14] = target: rat Monoamine Oxidase, MAO-B, Central (MAOBC), Maob (gene 25750) (UniProt P19643); experiment: NVS_ENZ_rMAOBC: NovaScreen (NVS) Enzymatic Assay for rat Monoamine Oxidase, MAO-B, Central (MAOBC) (AID 2283238)
# Method in brief: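 Compounds were first tested in duplicate at 25 uM against MAO-B from rat brain tissue; those passing the inhibition threshold were retested in concentration series up to 50 uM. Radiodetection by scintillation counting at 1.17 h, analysed against DMSO baseline.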
# [15] = target: human Caspase 2 (CASP2), CASP2 (gene 835) (UniProt P42575); experiment: NVS_ENZ_hCASP2: NovaScreen (NVS) Enzymatic Assay for human Caspase 2 (CASP2) (AID 2283135)
# Method in brief: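 E. coli-expressed enzyme in a cell-free protease assay, fluorescence read 1 h after dosing. Compounds at 25 uM in duplicate, with concentration-response up to 50 uM for hits; loss of signal against DMSO baseline.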
# [16] = target: human Ephrin type-B Receptor 2 (EphB2), EPHB2 (gene 2048) (UniProt P29323); experiment: NVS_ENZ_hEphB2: NovaScreen (NVS) Enzymatic Assay for human Ephrin type-B Receptor 2 (EphB2) (AID 2283156)
# Method in brief: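 Recombinant kinase with fluorescent substrate, product separated by electrophoretic mobility shift, read 1 h after dosing. Duplicate 25 uM screen, then singleton concentration-response to 50 uM max; loss of signal versus DMSO.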
# [17] = target: PPP2CA (gene 5515) (UniProt P67775); experiment: NVS_ENZ_hPPP2CA: NovaScreen (NVS) Enzymatic Assay for human Protein Phosphatase 2 Aatalytic subunit Alpha (PPP2CA) (AID 2283199)
# Method in brief: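 Recombinant human PPP2CA with fluorescent substrate; product separated from substrate by electrophoretic mobility shift, read 1.33 h after dosing. Duplicate single-point at 25 uM, then singleton concentration-response up to 50 uM; loss of signal versus DMSO.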
# [18] = target: human IkappaB Kinase alpha (IKKa), CHUK (gene 1147) (UniProt O15111); experiment: NVS_ENZ_hIKKa: NovaScreen (NVS) Enzymatic Assay for human IkappaB Kinase alpha (IKKa) (AID 2283167)
# Method in brief: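 Cell-free recombinant human IKKa with fluorescent substrate, product separated by electrophoretic mobility shift; read 1 hour after dosing. Primary screen duplicate at 25 uM, actives then concentration-response up to 50 uM; loss of signal relative to DMSO.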
# [19] = target: human Protein Tyrosine Phosphatase Receptor Type C (PTPRC), PTPRC (gene 5788) (UniProt P08575); experiment: NVS_ENZ_hPTPRC: NovaScreen (NVS) Enzymatic Assay for human Protein Tyrosine Phosphatase Receptor Type C (PTPRC) (AID 2283212)
# Method in brief: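 Yeast-extracted human PTPRC used in a cell-free colorimetric enzyme activity read-out, 1 h after dosing. Primary screen in duplicate at 25 uM; actives rerun in concentration-response up to 50 uM, DMSO as baseline.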
# [20] = target: Voltage-dependent N-type calcium channel subunit alpha-1B (Rattus norvegicus) (UniProt Q02294); experiment: NVS_IC_rCaChN: NovaScreen (NVS) Ion Channel Assay for rat Calcium Channel, Type N (CaChN) (AID 2283317)
# [21] = target: rat Adenylate Cyclase, Forskolin Stimulated, Adcy5 (gene 64532) (UniProt Q04400); experiment: NVS_ENZ_rACFSKBinding: NovaScreen (NVS) Enzymatic Assay for rat Adenylate Cyclase, Forskolin Stimulated (AID 2283232)
# Method in brief: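 Rat forebrain membrane preparation, cell-free, read 1 h after dosing by filter-based scintillation counting. Primary screen in duplicate at 25 uM; actives (e.g. ≥30% inhibition) rerun in concentration-response up to 50 uM; fit versus DMSO.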
# human Mitogen-Activated Protein Kinase 1 (MAPK 1), MAPK1 (gene 5594), sequence (P28482 whole entry, looked up): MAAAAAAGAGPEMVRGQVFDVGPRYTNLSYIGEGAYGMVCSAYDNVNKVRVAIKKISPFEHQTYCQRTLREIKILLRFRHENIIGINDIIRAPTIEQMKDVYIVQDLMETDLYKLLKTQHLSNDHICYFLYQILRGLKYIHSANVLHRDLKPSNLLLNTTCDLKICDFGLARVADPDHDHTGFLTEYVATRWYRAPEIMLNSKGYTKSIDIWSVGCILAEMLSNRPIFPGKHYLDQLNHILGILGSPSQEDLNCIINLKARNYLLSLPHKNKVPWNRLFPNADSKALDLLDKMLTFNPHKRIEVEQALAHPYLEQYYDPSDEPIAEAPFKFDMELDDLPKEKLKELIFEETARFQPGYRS
# rat CYP1A2, Cyp1a2 (gene 24297), sequence (P04799 whole entry, looked up): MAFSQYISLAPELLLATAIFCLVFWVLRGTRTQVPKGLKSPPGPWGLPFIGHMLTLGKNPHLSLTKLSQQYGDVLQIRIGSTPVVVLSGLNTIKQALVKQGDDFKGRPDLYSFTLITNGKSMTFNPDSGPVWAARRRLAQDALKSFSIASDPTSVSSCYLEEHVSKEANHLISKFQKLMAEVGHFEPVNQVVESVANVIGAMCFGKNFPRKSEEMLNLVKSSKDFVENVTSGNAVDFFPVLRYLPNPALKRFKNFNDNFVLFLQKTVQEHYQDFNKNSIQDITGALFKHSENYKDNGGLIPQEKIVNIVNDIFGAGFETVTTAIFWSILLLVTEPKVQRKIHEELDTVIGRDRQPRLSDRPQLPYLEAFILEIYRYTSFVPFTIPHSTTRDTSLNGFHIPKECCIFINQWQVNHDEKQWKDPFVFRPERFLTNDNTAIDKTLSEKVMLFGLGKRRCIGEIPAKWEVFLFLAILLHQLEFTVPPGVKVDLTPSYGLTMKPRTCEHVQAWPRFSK
# Cytochrome P450 2C18 (Homo sapiens), sequence (P33260 whole entry, looked up): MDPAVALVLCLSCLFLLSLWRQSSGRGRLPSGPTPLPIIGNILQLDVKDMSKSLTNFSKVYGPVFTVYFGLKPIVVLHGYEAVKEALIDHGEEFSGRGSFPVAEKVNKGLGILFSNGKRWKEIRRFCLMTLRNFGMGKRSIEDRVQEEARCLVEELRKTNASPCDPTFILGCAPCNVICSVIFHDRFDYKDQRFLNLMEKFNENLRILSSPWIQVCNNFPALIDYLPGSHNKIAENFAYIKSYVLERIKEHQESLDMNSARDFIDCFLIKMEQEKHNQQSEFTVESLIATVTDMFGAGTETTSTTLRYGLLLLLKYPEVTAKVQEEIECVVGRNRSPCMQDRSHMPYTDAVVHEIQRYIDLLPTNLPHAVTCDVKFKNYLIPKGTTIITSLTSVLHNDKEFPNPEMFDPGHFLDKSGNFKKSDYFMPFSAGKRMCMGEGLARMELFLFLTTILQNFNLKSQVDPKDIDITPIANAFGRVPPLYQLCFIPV
# rat Adenylate Cyclase, Forskolin Stimulated, Adcy5 (gene 64532), sequence (Q04400 whole entry, looked up): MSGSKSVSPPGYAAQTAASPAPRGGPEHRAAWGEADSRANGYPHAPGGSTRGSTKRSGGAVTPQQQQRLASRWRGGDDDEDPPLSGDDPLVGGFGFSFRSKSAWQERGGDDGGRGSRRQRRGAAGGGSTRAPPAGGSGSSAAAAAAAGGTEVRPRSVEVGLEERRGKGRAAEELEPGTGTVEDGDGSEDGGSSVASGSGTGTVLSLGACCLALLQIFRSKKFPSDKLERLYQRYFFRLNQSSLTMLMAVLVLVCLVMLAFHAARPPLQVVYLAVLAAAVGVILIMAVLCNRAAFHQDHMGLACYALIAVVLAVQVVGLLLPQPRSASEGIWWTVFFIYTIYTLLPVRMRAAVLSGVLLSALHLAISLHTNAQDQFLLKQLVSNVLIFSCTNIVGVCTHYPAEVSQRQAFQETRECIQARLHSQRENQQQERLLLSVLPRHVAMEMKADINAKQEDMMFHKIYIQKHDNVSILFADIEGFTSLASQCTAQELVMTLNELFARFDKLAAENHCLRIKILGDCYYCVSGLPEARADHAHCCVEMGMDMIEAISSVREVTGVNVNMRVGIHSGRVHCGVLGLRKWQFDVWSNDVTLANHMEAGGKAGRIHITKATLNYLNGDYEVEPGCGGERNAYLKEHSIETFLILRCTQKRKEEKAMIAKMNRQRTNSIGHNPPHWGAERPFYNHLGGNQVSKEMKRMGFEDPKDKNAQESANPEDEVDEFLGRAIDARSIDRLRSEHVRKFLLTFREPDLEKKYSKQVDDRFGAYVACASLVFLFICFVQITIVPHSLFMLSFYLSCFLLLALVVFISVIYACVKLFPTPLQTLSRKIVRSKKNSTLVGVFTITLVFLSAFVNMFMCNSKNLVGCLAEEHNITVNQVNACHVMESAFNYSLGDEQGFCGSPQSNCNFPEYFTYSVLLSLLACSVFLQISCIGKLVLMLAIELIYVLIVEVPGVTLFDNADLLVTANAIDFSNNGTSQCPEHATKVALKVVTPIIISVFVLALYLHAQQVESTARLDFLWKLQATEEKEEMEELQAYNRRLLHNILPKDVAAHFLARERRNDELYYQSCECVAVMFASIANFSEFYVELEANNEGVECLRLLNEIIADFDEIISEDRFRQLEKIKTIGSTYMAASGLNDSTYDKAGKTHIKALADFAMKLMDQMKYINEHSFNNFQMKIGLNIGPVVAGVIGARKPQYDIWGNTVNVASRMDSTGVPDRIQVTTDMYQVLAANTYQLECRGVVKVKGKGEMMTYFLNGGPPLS
# human Raf-1 Proto-Oncogene, serine/threonine Kinase (RAF1), RAF1 (gene 5894), sequence (P04049 whole entry, looked up): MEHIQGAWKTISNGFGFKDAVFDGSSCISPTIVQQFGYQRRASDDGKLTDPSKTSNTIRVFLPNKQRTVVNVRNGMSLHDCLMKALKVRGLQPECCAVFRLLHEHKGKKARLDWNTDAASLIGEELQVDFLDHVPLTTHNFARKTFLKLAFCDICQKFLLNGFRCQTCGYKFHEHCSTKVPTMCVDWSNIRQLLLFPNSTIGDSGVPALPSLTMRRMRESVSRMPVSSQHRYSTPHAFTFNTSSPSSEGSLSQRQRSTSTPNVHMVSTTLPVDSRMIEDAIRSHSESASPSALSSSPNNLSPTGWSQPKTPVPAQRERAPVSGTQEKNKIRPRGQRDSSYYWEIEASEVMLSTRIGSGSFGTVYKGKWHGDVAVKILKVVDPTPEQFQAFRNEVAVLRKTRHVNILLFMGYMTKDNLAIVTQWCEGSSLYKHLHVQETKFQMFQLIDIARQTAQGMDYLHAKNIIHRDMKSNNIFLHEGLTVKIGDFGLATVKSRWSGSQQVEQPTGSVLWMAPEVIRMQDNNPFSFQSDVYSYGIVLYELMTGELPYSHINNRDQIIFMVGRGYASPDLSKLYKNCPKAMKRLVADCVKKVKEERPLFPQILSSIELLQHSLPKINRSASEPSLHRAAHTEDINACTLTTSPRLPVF
# human Caspase 2 (CASP2), CASP2 (gene 835), sequence (P42575 whole entry, looked up): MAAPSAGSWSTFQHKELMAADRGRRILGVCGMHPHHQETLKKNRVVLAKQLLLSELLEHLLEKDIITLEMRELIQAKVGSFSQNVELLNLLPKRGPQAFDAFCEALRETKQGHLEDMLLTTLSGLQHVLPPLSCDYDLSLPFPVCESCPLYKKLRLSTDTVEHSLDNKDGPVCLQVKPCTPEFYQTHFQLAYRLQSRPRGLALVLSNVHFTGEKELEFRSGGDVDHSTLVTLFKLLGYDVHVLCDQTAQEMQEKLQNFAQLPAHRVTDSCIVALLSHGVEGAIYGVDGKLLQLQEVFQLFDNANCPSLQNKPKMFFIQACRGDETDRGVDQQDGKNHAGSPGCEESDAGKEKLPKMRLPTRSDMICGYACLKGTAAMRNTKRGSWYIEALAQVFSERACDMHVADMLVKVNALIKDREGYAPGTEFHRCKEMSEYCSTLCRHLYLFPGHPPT
# human Ephrin type-B Receptor 2 (EphB2), EPHB2 (gene 2048), sequence (P29323 whole entry, looked up): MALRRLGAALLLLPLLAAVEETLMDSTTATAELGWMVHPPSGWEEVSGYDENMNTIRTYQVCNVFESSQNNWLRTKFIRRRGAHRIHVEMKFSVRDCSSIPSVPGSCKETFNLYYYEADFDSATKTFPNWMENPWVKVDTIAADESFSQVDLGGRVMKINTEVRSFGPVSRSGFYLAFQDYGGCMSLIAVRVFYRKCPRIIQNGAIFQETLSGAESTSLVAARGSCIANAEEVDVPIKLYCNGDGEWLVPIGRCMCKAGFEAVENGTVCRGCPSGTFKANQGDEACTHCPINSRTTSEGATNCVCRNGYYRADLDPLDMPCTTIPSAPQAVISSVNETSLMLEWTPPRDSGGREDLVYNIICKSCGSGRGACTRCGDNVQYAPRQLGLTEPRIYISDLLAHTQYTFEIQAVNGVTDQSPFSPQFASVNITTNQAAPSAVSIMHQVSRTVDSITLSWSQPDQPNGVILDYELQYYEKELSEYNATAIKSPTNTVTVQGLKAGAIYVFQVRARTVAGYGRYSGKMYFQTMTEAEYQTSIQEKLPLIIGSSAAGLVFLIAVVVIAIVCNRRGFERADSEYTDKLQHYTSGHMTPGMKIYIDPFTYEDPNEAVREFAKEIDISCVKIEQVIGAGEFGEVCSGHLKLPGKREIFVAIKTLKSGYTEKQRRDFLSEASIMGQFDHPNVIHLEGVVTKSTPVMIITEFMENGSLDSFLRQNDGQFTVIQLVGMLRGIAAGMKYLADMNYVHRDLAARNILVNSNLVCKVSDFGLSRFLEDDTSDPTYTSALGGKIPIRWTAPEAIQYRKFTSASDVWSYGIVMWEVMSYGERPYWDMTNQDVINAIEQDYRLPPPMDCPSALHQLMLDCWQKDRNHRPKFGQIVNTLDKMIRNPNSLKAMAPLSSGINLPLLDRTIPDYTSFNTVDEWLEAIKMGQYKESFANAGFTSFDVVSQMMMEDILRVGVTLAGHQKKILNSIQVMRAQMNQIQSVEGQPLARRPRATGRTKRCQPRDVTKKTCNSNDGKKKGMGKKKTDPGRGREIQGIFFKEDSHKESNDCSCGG
compound,measurement,setting,value
CC(C)CCCCCCc1ccc(O)cc1,outcome,[1],inactive
same,outcome,[2],inactive
same,outcome,[3],inactive
same,outcome,[4],inactive
same,outcome,[5],inactive
same,outcome,[6],inactive
same,outcome,[7],inactive
same,outcome,[8],inactive
same,AC50,[9],61.8 µM (active)
O=C1c2ccccc2C(=O)c2c(O)ccc(O)c21,outcome,[10],inactive
same,AC50,[11],18.3 µM (active)
NC(=S)NNC(N)=S,outcome,[10],inactive
CCCCC(CC)COC(=O)c1ccccc1C(=O)O (stereo unspecified),outcome,[12],inactive
same,outcome,[1],inactive
same,outcome,[13],inactive
CCCCC(CC)CN1C(=O)C2C3C=CC(C3)C2C1=O (stereo unspecified),AC50,[12],4.81 µM (active)
same,outcome,[7],inactive
same,outcome,[14],inactive
same,AC50,[8],174 µM (active)
O=C1c2c(O)cccc2Cc2cccc(O)c21,AC50,[15],1.03 µM (active)
NC(=O)N(O)[C@@H]1C=C[C@H](Oc2cccc(Oc3ccc(F)cc3)c2)C1,outcome,[15],inactive
Cc1ccc(N)cc1O,outcome,[16],inactive
same,outcome,[17],inactive
CN(C)C(=O)NC1(c2ccccc2)CCN(CCC[C@]2(c3ccc(Cl)c(Cl)c3)CCCN(C(=O)c3ccccc3)C2)CC1,outcome,[16],inactive
same,outcome,[4],inactive
CC/C(=C(\c1ccccc1)c1ccc(OCCN(C)C)cc1)c1ccccc1,outcome,[18],inactive
same,outcome,[8],inactive
CS(=O)(=O)c1ccc([C@@H](C[C@H]2CCC(=O)C2)C(=O)Nc2cnccn2)cc1Cl,AC50,[19],16.6 µM (active)
same,outcome,[20],inactive
O=C(OC[C@H]1O[C@@H](OC(=O)c2cc(O)c(O)c(OC(=O)c3cc(O)c(O)c(O)c3)c2)[C@H](OC(=O)c2cc(O)c(O)c(OC(=O)c3cc(O)c(O)c(O)c3)c2)[C@@H](OC(=O)c2cc(O)c(O)c(OC(=O)c3cc(O)c(O)c(O)c3)c2)[C@@H]1OC(=O)c1cc(O)c(O)c(OC(=O)c2cc(O)c(O)c(O)c2)c1)c1cc(O)c(O)c(OC(=O)c2cc(O)c(O)c(O)c2)c1,outcome,[21],inactive
NCc1cccc(C2CCN(C(=O)c3ccc(C#Cc4ccccc4F)o3)CC2)c1,outcome,[21],inactive
